Measurements published in PubChem BioAssay (NCI).
Compounds without any hit were thinned out: in the full panel of roughly 83,000, 20% have a hit.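 96-well plates, one dose, 48 hours. Percent growth reported; active if below 10.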 A number with no mark means an inactive call.

test system: SW-620 colon; test: NCI-60 one-dose screen, 48 h (100 = growth as untreated, 0 = no growth, -100 = all killed); conditions: 10 µM unless noted

Row | Structure (SMILES) | growth
1 | O=C(/C=C/c1c(-c2ccc(Cl)cc2)nn(-c2ccccc2)c1C(F)(F)F)c1ccc(Cl)cc1 | 104%
2 | Cc1c(C)c([N+](=O)[O-])c(C)c([N+](=O)[O-])c1C | 109%
3 | CC(c1ccccc1)C(C(=O)c1ccccc1)c1ccccc1 (centres undefined) | 97.7%
4 | COc1cc(NC(=O)CSc2nc3ccc(C)cc3c(=O)n2Cc2ccccc2)cc(OC)c1OC | 81.3%
5 | CSc1nc2sc3cccc(Cl)c3n2c(=N)c1C#N | 102%
6 | CCN(c1ccccc1)S(=O)(=O)c1cc([N+](=O)[O-])ccc1Cl | 46.3%
7 | COC1=CC(=O)c2ccccc2C1=O | 108%
8 | COC(=O)c1ccc2c(c1)[n+](=O)c(C(C)=O)c(C(F)(F)F)n2[O-] | 18.1%
9 | COc1cc(/C=C/C(=O)c2nc3cc(F)ccc3nc2C)cc(OC)c1OC | 29.9%
10 | Cc1nc2ccc(Cl)cn2c1-c1nnc(SCc2ccc([N+](=O)[O-])cc2)o1 | 76.1%
11 | COc1ccc(/C=C/C(=O)Nc2cc(/C=C\c3cc(OC)c(OC)c(OC)c3)cc(OC)c2OC)cc1OC | 35.2%
12 | N#C/C(=C\c1cccc(C#N)c1)c1ccccc1 | 105%
13 | C[C@H]1[C@H]2[C@H]3CC[C@@H]4[C@@]5(C)CC[C@H](O)C(C)(C)[C@@H]5CC[C@@]4(C)[C@]3(C)CC[C@]23CO[C@]1(C)[C@@H](C(=O)/C=C\c1ccco1)C3 | 97.1%
14 | COc1cc2cc(Oc3cccc(NC(=O)Nc4cc(C(F)(F)F)cc(C(F)(F)F)c4)c3)c(C)nc2cc1OC | 15.9%
